Reference: the supplement of paper PMC7726561

B1: unnamed (peptide)
chain: IWEPLAVKL
B2: unnamed (peptide)
chain: AFDEAIAEL
B3: unnamed (peptide)
chain: LYDVPANSM
B4: unnamed (peptide)
chain: TFDPVTKVL
B5: unnamed (peptide)
chain: KFDDGAVFL
B6: unnamed (peptide)
chain: SYMEVPTYL
B7: unnamed (peptide)
chain: LFDKSINEF
B8: unnamed (peptide)
chain: IYDKFIAQL
B9: unnamed (peptide)
chain: IWDVSVNSV
B10: unnamed (peptide)
chain: KYDPNVYSI
B11: unnamed (peptide)
chain: TFDVAPSRL
B12: unnamed (peptide)
chain: FFDEESYSL
B13: unnamed (peptide)
chain: HWDPQEVTL
B14: unnamed (peptide)
chain: YYEEQHPEL
B15: unnamed (peptide)
chain: TFDDIVHSF
B16: unnamed (peptide)
chain: FYDPDVGNF
B17: unnamed (peptide)
chain: IYDSVKVYF
B18: unnamed (peptide)
chain: LYDPVISKL

Target: HLA-C*04:01
Assay: thermal melting temperature (Tm) of peptide-HLA complex; higher = more thermostable pHLA complex
Details: C1R-A*02:01
How it was run: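 Values come from C1R-A*02:01 or C1R-B*07:02 lysates (5 × 10^7 cell equivalents per replicate, triplicate), heated for 10 min between 37 and 73 °C and immunoprecipitated overnight at 4 °C with W6/32–protein A sepharose. The acid-eluted peptides were quantified by DIA-MS with iRT normalisation and outlier correction, and each peak area was reported as median fold-change versus 37 °C. The reported Tm is the transition midpoint from a least-squares logistic sigmoid fit. An R^2 above 0.85 was required for each fit.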

Sequence | thermal melting temperature
B1 | 47.3 °C
B2 | 58.4 °C
B3 | 51.1 °C
B4 | 51.4 °C
B5 | 60.9 °C
B6 | 54.8 °C
B7 | 56.3 °C
B8 | 52.5 °C
B9 | 50.8 °C
B10 | 50.6 °C
B11 | 52.3 °C
B12 | 45 °C
B13 | 58.9 °C
B14 | 48.6 °C
B15 | 54.2 °C
B16 | 50.9 °C
B17 | 56.8 °C
B18 | 56.9 °C

Same assay, conditions: C1R-B*07:02

Sequence | thermal melting temperature
B1 | 47.2 °C
B2 | 62.7 °C
B3 | 57.6 °C
B4 | 51.5 °C
B5 | 60.4 °C
B6 | 61 °C
B7 | 57.2 °C
B8 | 54.5 °C
B9 | 58.7 °C
B10 | 55.2 °C
B11 | 52.4 °C
B12 | 43.7 °C
B13 | 57.7 °C
B14 | 47 °C
B15 | 55.3 °C
B16 | 51.2 °C
B17 | 57 °C
B18 | 57.3 °C
